Data from PubChem BioAssay.
The source made the active and inactive calls. Unless noted, no rule for the calls is given here.

What was measured:
[1] = compounds binding Alexa647 anti-His antibody – biochemical, small-molecule microarray, 635 nm fluorescence, artefact control for SMM control protein annotation, primary screen (AID 1128); conditions: higher = more signal;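 also: score merges feature fluorescence with signal-to-noise for each printed compound spot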
[2] = tested on: Human papillomavirus type 1a E7 protein (residues 1-88); assay: HPV1a E7 small-molecule binders, primary screen, biochemical, small-molecule microarray, residues 1-88, 635 nm (AID 1129); conditions: small-molecule microarray binding, fluorescence 635 nm; higher = more signal
[3] = target: Focal adhesion kinase 1 (Homo sapiens) (UniProt Q05397); assay: PTK2 protein binding on printed compound slides – biochemical, small-molecule microarray, 635/667 nm fluorescence, BSA, DTT, primary screen (AID 1130); conditions: 635 nm fluorescence, higher = more signal;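 also: composite of spot emission at 667 nm and signal to noise over triplicate slides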
[4] = tested on: Fibrinogen (Alexa647-labelled); assay: Alexa647-fibrinogen binding to printed small molecules – biochemical, small-molecule microarray, 635/667 nm fluorescence, artefact control for SMM control-protein annotation, profiling panel (AID 1131); conditions: fibrinogen-A647 binding fluorescence, higher = more signal;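 also: z-score merges 667 nm fluorescence with per-spot signal-to-noise over triplicate slides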
[5] = target: Follistatin (Homo sapiens) (UniProt P19883); assay: FST protein binding to printed compounds – biochemical, small-molecule microarray, 635/667 nm fluorescence, primary screen (AID 1132); conditions: 635 nm fluorescence, higher = more signal
[6] = target: Fibroblast growth factor 2 (Homo sapiens) (UniProt P09038); assay: basic fibroblast growth factor binding to printed compounds – biochemical, small-molecule microarray, 635/667 nm fluorescence, primary screen (AID 1133); conditions: FGF2, fluorescence 635/667, higher = more signal
[7] = JC-1 mitochondrial potential readout, lung cancer cells – cell-based, A549, JC-1 fluorescence, basal, 24 h, 100 nL, profiling panel (AID 1138); conditions: higher = more signal;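 also: A549 lung adenocarcinoma cells under basal conditions with no added stimulus; test concentration not given here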
Lefty1 = Lefty1 protein binding to printed compounds – biochemical, small-molecule microarray, 635/667 nm fluorescence, primary screen (AID 1139); conditions: fluorescence 635/667, higher = more signal
[8] = tested on: wheat germ agglutinin (Triticum aestivum), Alexa647-labelled; assay: Alexa647-WGA lectin binding to printed small molecules – biochemical, small-molecule microarray, 635/667 nm fluorescence, artefact control for SMM control-protein annotation, profiling panel (AID 1140); conditions: WGA-A647 binding, 635 nm fluorescence, higher = more signal;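 also: score merges 667 nm feature emission with signal to noise over triplicate slides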
[9] = target: Luciferin 4-monooxygenase (Photinus pyralis) (UniProt P08659); assay: inhibition of purified Photinus pyralis luciferase – biochemical, luminescence, purified enzyme, 2006 set, primary screen (AID 1141); conditions: purified firefly luciferase, SteadyGlo luminescence, 30 min; higher = more signal, called active from +8 up or from −8 down;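 also: cell-free assay with purified firefly luciferase at 100 ng per well in PBS; test concentration not given here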
[10] = tested on: Wnt5a (protein binding on small-molecule microarray); assay: small molecules binding Wnt5a protein – biophysical, small-molecule microarray, 635/667 nm fluorescence, primary screen (AID 1142); conditions: 635 nm fluorescence, higher = more signal;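 also: fluorescence read at 667 nm with signal to noise per printed feature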
[11] = ATP-based viability of Huh7 replicon cells – cell-based, CellTiter-Glo luminescence, basal, 48 h, cytotoxicity control for HCV replication inhibitor project, primary screen (AID 1143); conditions: higher = more signal, called active from +8 up or from −8 down;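 also: Huh7 hepatoma cells carrying a hepatitis C replication reporter with no stimulus; test concentration not given here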
[12] = Pseudomonas biofilm growth suppression – PAO1 strain, BacTiter-Glo luminescence, LB-PBS, primary screen (AID 1144); conditions: P. aeruginosa PAO1 biofilm, 12 h, higher = more signal
[13] = basal CRE-LacZ reporter activity in PC12 – cell-based, unstimulated, primary screen (AID 1145); conditions: no forskolin, luminescence, 4.5 h, higher = more signal, called active from +8 up or from −8 down
[14] = forskolin-driven CRE-LacZ activity in PC12 – cell-based, CRE-LacZ reporter, forskolin-stimulated, primary screen (AID 1146); conditions: luminescence, 4.5 h, higher = more signal, called active from +8 up or from −8 down;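 also: PC12 cells with 6xCRE LacZ reporter stimulated by forskolin 10 µM; beta-galactosidase reporter signal reflecting CREB driven transcription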
[15] = target: Streptavidin (Streptomyces avidinii) (UniProt P22629); assay: compounds binding control protein streptavidin – biophysical, small-molecule microarray, 635/667 nm fluorescence, artefact control for SMM compound annotation, primary screen (AID 1147); conditions: higher = more signal;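 also: signal reflects streptavidin binding to arrayed compounds as a control protein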
[16] = probe aInhba binding on compound microarray – biochemical, small-molecule microarray, 635/667 nm fluorescence, primary screen (AID 1148); conditions: higher = more signal;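 also: score merges 667nm spot fluorescence with signal-to-noise for antibody binding to printed compounds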
Torsin-1A (Homo sapiens) [17] = target: Torsin-1A (Homo sapiens) (UniProt O14656); assay: TOR1A wild-type binding on microarray – cell lysate, small-molecule microarray, lysate, 635/667 nm, primary screen (AID 1149); conditions: COS7 hTOR1A-WT lysate, 635 nm fluorescence, higher = more signal
Torsin-1A (Homo sapiens) [18] = target: Torsin-1A (Homo sapiens) (UniProt O14656); assay: torsin A mutant lysate binding on microarrays – cell lysate, small-molecule microarray, COS7 lysate, 635/667 nm fluorescence, primary screen (AID 1150); conditions: COS7 hTOR1A mutant lysate, 635 nm fluorescence, higher = more signal;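 also: score pools 667 nm emission and signal to noise measuring lysate protein binding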
[19] = tested on: Sonic hedgehog protein (Shh); assay: Sonic hedgehog microarray binding compounds – biochemical, small-molecule microarray, 635/667 nm fluorescence, primary screen (AID 1151); conditions: 635 nm fluorescence, higher = more signal;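 also: Shh protein binding to compounds spotted on small-molecule microarray slides; score combines spot fluorescence intensity with signal-to-noise across triplicate slides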

Chain of Focal adhesion kinase 1 (Homo sapiens) (Q05397 whole entry, looked up): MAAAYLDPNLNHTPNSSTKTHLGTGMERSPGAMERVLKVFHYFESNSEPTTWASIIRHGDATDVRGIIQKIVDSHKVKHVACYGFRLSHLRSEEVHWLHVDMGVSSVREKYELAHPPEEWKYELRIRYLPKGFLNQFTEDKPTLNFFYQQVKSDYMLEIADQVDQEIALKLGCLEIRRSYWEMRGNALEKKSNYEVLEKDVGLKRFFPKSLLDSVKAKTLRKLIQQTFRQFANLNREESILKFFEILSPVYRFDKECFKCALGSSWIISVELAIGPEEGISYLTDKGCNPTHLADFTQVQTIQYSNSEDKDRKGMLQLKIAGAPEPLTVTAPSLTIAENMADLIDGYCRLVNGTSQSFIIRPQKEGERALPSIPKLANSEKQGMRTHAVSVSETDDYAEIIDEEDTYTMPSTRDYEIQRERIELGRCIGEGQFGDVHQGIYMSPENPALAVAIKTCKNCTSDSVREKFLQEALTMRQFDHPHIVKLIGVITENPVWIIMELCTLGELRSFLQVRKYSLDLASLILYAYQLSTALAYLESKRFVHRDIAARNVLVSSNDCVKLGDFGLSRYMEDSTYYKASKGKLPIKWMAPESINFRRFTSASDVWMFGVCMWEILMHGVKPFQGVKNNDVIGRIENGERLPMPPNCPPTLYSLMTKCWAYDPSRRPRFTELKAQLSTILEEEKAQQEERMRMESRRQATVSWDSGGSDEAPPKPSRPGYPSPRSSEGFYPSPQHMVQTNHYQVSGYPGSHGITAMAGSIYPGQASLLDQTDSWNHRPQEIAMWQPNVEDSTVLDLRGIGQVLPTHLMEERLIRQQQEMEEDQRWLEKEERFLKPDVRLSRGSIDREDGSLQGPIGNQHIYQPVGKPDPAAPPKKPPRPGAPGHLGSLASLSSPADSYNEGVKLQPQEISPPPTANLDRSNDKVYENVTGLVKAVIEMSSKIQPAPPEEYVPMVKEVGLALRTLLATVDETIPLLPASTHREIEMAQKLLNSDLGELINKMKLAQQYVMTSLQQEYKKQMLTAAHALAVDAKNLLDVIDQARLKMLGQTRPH
Chain of Torsin-1A (Homo sapiens) (O14656 whole entry, looked up): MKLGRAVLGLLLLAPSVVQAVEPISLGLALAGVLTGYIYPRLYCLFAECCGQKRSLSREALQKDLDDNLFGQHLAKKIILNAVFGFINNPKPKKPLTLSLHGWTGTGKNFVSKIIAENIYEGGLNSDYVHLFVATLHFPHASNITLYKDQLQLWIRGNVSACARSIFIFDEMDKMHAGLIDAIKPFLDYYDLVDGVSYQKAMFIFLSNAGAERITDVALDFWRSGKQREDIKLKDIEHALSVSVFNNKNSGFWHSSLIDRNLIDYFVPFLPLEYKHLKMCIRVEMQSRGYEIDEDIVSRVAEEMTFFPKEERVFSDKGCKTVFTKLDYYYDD
Chain of Luciferin 4-monooxygenase (Photinus pyralis) (P08659 whole entry, looked up): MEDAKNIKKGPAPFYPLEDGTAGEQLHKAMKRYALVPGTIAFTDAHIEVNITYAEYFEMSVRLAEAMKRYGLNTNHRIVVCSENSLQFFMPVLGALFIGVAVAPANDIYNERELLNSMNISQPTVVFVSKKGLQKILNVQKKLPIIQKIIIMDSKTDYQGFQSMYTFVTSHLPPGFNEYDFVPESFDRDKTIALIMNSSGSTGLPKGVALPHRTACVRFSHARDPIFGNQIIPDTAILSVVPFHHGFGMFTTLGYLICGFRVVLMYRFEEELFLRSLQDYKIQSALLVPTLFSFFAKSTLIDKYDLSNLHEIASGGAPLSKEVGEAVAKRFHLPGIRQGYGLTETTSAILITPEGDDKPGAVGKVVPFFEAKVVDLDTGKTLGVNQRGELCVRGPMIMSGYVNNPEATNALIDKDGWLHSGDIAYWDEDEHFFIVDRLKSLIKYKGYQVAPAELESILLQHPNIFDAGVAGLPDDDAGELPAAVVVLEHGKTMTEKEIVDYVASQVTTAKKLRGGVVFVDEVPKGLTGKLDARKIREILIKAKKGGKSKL
Chain of Follistatin (Homo sapiens) (P19883 whole entry, looked up): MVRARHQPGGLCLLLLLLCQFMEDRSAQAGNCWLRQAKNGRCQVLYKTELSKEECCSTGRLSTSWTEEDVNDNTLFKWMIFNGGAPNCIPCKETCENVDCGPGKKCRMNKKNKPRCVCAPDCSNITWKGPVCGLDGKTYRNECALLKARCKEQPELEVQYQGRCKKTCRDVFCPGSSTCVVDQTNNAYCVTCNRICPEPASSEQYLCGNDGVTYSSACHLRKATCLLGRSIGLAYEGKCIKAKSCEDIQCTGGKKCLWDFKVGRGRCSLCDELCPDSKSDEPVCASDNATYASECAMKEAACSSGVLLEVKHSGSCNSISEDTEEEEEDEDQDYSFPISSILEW
Chain of Streptavidin (Streptomyces avidinii) (P22629 whole entry, looked up): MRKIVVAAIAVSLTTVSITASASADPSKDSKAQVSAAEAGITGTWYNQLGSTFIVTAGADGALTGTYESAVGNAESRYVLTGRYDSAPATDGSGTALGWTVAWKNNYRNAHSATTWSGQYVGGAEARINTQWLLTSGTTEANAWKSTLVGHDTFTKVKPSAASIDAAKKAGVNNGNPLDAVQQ
Chain of Fibroblast growth factor 2 (Homo sapiens) (P09038 whole entry, looked up): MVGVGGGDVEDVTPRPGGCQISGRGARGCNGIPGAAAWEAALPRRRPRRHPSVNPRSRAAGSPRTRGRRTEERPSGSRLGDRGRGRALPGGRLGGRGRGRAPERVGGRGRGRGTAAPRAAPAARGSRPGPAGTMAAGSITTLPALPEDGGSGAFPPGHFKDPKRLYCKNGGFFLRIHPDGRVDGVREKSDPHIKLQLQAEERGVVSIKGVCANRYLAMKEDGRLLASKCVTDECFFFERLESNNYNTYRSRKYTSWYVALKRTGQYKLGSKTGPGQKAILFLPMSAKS

| SMILES | composite z-score [1] | composite z-score [2] | composite z-score [3] | composite z-score [4] | composite z-score [5] | composite z-score [6] | z-score [7] | composite z-score (Lefty1) | composite z-score [8] | z-score [9] | composite z-score [10] | z-score [11] | z-score [12] | z-score [13] | z-score [14] | composite z-score [15] | composite z-score [16] | composite z-score (Torsin-1A (Homo sapiens) [17]) | composite z-score (Torsin-1A (Homo sapiens) [18]) | composite z-score [19] |
| --- | --- | --- | --- | --- | --- | --- | --- | --- | --- | --- | --- | --- | --- | --- | --- | --- | --- | --- | --- | --- |
| C=CCOC(=O)[C@H]1[C@@H]2C(=O)O[C@@H](c3ccccc3)[C@@H](c3ccccc3)N2[C@@H](c2ccc(OCCOC(=O)[C@H]3C[C@H]4C(=O)N[C@@H](CCCCNC(C)=O)C(=O)N4[C@H]3c3cccc(OCCO)c3)cc2)[C@]12C(=O)Nc1ccc(I)cc12 | 1.3 | 1.15 | 0.439 | 0.808 | 1.3 | 1.68 | -1.46 | 1.55 | 0.0811 | -0.33 (inactive) | 1.28 | -2.16 (inactive) | 0.437 (inactive) | 0.557 (inactive) | 0.133 (inactive) | 0.0123 | -0.431 | 0.96 | 0.763 | 2.46 |
| C=CCC(OC(C)=O)[C@@H]1[C@@H](N(Cc2cccc3ccccc23)C(=O)Cc2ccc(F)cc2)c2cc(OCCCO)ccc2N1C(=O)c1ccc(-c2ccccc2)cc1 (stereo not given in full) | -0.517 | -0.0075 | 0.365 | 0.674 | -0.0679 | 0.292 | 0.577 | -0.62 | 0.507 | -0.403 (inactive) | 0.364 | -0.227 (inactive) | -0.169 (inactive) | 1.44 (inactive) | 0.429 (inactive) | -0.153 | 0.066 | 0.143 | 0.102 | 0.246 |
| CC(C)C(CO)N1C(=O)[C@@H]2[C@H]3C(=O)OCC=C[C@H]3OC23C=CCN(C(C)(C)C)C(=O)[C@@H]13 (stereo not given in full) | -0.54 | -1.09 | -0.513 | -0.0751 | 0.277 | -0.405 | -1.76 | 0.503 | -0.0676 | -0.159 (inactive) | -0.682 | -0.342 (inactive) | 0.947 (inactive) | 1.01 (inactive) | 0.412 (inactive) | -0.633 | -0.0762 | -1.59 | -0.934 | 0.54 |
| C=C(COC)/C(=C/C[C@H](OC(C)=O)c1cccc(OCCO)c1)c1cnc2ccccc2c1 | 0.18 | 1.02 | -0.105 | 0.246 | 1.46 | 1.57 | 1.05 | 1.53 | 1.14 | -1.06 (inactive) | 0.484 | -0.184 (inactive) | 0.167 (inactive) | 3.72 (inactive) | 0.298 (inactive) | 1.46 | 0.109 | 1.24 | 0.583 | 2.11 |
| COCCOC(=O)N1C(=O)[C@@]2(c3cc(C#CCNC(N)=O)ccc31)[C@H](c1ccc(O)cc1)N1[C@H](c3ccccc3)[C@H](c3ccccc3)OC(=O)[C@H]1[C@@H]2C(N)=O | -0.685 | -0.703 | -0.529 | -1.39 | -1.91 | -0.93 | 0.902 | -1.72 | -1.18 | -1.03 (inactive) | -0.503 | -0.522 (inactive) | 0.175 (inactive) | 0.224 (inactive) | 0.645 (inactive) | -1.53 | -0.331 | -0.57 | -0.934 | -1.56 |
| O=C1C2C=CC(C(O)c3cc(C(F)(F)F)cc(C(F)(F)F)c3)N(Nc3ccccc3F)C2C(=O)N1c1ccccc1 (stereo not given) | -0.102 | 1.21 | 0.76 | 0.847 | 0.21 | -0.215 | -1.58 | -0.173 | 0.416 | 0.668 (inactive) | 0.17 | -3.68 (inactive) | -0.476 (inactive) | 0.626 (inactive) | -0.0442 (inactive) | 0.714 | 0.385 | -0.0067 | 0.379 | -0.685 |
| COC(=O)C(CC#Cc1ccc2c(c1)[C@]1(C(=O)N2)[C@H](c2ccc(OCCO)cc2)N2[C@H](c3ccccc3)[C@H](c3ccccc3)OC(=O)[C@H]2[C@@H]1C(=O)N1CCN(c2ncccn2)CC1)C(=O)OC | 1.92 | 1.21 | -0.528 | 0.993 | 1.37 | 1.35 | -1.56 | 0.857 | 1.04 | -0.195 (inactive) | 0.419 | -0.339 (inactive) | -0.961 (inactive) | -0.554 (inactive) | 1.27 (inactive) | 0.862 | 0.306 | 0.272 | 0.666 | 1.2 |
| O=C1[C@@H]2[C@@H](CC(COc3ccccc3)=C3[C@@H](CCc4ccccc4)OB(O)C[C@@H]32)C(=O)N1Cc1ccccc1 | -0.147 | 0.871 | 0.034 | 0.0907 | 0.445 | 0.161 | 1.83 | 0.212 | 0.344 | -1.06 (inactive) | -0.0294 | -1.91 (inactive) | 0.132 (inactive) | 1.94 (inactive) | -1.12 (inactive) | 0.376 | -0.0161 | 0.0258 | 0.256 | 0.919 |
| C=CCC(OC(C)=O)[C@@H]1[C@@H](N(Cc2ccc(-c3ccccc3)cc2)C(=O)c2ccc(C)cc2)c2cc(OCCCO)ccc2N1C(=O)Cc1ccc2ccccc2c1 (stereo not given in full) | 0.0102 | -0.823 | -0.0958 | 0.0701 | 0.37 | -0.154 | 3.13 | 0.293 | 0.0607 | -2.19 (inactive) | -0.0632 | -0.889 (inactive) | -0.0727 (inactive) | 1.66 (inactive) | -0.515 (inactive) | 0.129 | -0.0986 | 0.0508 | -0.577 | 1 |
